A number with no mark means an inactive call. The source made the active and inactive calls. Unless noted, no stated cut-off is given here; in the data, active means inhibition above about 42%; inactive means the rest.
Key:
[1] = StAR promoter reporter inhibitors, counter-screen for LRH-1 inverse agonist project, cell-based, luminescence, high throughput (AID 651611; in the data active means inhibition above about 28%); details: StAR promoter luciferase reporter counterscreen, at 3.6 µM, active compounds read high
[2] = biological target: Nuclear receptor subfamily 5 group A member 2 (Homo sapiens) (UniProt O00482); assay: NR5A2 activity suppression in reporter cells – cell-based, luminescence, confirmation (AID 651613); details: cell-based LRH-1 luciferase reporter, inverse agonism; at 3.6 µM; active compounds read high;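 further: HEK293T cells co-transfected with LRH-1 and StAR promoter luciferase reporter; 0% = vehicle wells and 100% = parental cells lacking receptor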
Sequence of Nuclear receptor subfamily 5 group A member 2 (Homo sapiens) (O00482 whole entry, looked up): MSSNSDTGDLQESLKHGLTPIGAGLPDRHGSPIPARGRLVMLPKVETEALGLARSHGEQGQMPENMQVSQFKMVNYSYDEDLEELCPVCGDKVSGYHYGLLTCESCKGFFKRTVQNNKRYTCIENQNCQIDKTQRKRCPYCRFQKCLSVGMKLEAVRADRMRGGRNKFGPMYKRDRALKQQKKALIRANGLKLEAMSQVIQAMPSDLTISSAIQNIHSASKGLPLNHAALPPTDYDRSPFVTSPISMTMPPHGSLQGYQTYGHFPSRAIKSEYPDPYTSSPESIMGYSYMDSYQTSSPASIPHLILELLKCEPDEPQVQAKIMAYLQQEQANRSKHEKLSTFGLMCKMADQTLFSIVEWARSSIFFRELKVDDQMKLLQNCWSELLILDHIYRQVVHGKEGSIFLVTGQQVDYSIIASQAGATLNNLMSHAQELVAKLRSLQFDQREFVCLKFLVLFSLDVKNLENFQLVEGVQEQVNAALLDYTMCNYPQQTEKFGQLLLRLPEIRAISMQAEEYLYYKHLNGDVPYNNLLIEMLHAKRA

[3] = biological target: Steroidogenic factor 1 (Homo sapiens) (UniProt Q13285); assay: inverse agonism at SF1 nuclear receptor – cell-based, luminescence, high throughput, counter-screen for LRH-1 inverse agonist project (AID 651614; in the data active means inhibition above about 44%;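 further: cells cotransfected with StAR promoter reporter and SF1 expression vector; 0% = vehicle on cells with receptor and 100% = vehicle on cells lacking receptor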); details: cell-based SF1 luciferase reporter, at 3.6 µM, active compounds read high
Sequence of Steroidogenic factor 1 (Homo sapiens) (Q13285 whole entry, looked up, the tested form may be a part): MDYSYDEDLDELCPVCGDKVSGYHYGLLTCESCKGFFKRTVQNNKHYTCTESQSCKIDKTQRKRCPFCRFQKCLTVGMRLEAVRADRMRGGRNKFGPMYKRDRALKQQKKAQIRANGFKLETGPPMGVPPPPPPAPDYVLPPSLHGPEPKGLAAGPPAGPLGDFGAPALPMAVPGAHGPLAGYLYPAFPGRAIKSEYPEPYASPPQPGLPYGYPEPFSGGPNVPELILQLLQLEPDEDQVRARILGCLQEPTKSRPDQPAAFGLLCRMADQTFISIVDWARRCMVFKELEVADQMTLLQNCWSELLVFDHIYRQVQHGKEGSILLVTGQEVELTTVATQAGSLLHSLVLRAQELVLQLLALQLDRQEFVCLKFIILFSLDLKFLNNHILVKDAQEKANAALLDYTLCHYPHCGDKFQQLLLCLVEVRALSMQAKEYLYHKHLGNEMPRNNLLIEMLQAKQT

[4] = compounds suppressing VP16-driven luciferase signal – cell-based, luminescence, high throughput, counter-screen for LRH-1 inverse agonist project (AID 651615; in the data active means inhibition above about 33%); details: Gal4-VP16 luciferase reporter cells, at 3.6 µM, active compounds read high

Row | Structure (SMILES) | inhibition [1] | inhibition [2] | inhibition [3] | inhibition [4]
1 | Cn1nnnc1Sc1ncnc2scc(-c3ccc(-c4ccccc4)cc3)c12 | 19.4% | 33.6% | 39.4% | -20.2%
2 | Cc1ccc[n+](CC(=O)Nc2ccc(Cl)c([N+](=O)[O-])c2)c1 | 9.69% | 47% (active) | 39.2% | 13.9%
3 | CC1CCC2(CC1)NC(=O)N(CC(=O)Nc1ccc3c(c1)OCCCO3)C2=O (stereo not drawn) | 10.5% | 46.8% (active) | 44.8% (active) | -7.87%
4 | CCC(=O)N1CCN(c2ccc(NC(=O)c3ccc([N+](=O)[O-])o3)cc2Cl)CC1 | 13% | 56.2% (active) | 58.2% (active) | -21.9%
5 | O=C(N/N=C/c1ccc(Sc2ccccn2)o1)c1cccc([N+](=O)[O-])c1 | -2.81% | 44.3% (active) | 40% | 10.4%
6 | Cc1onc(-c2c(F)cccc2Cl)c1C(=O)Oc1ccccc1 | -12.8% | 41.9% (active) | 33.8% | 11.2%
7 | O=C(CSc1nc(=O)n2cc(Cl)ccc2n1)Nc1ccc2c(c1)OCCO2 | 3.01% | 47.8% (active) | 44.1% (active) | -4.83%
8 | Cc1ccc(Sc2ccc(NC(=O)CCl)cc2)cc1C | 0.02% | 52.6% (active) | 56.5% (active) | -14.4%
9 | CCN(CC)C1Oc2cc3c(cc2C(c2cccc(OC)c2O)C1C)OCO3 (stereo not drawn) | 23.9% | 53.1% (active) | 72% (active) | 15.5%
10 | CNC(=O)c1nc(C)c(C2(C)CC(c3cccc([N+](=O)[O-])c3)=NO2)s1 (stereo not drawn) | 8.75% | 27% | 35.6% | -1.29%
11 | CC(=O)/C(=N/Nc1ccccc1[N+](=O)[O-])N1CCCc2ccccc21 | 17.5% | 49.2% (active) | 52.1% (active) | 22.7%
12 | Cc1nn(Cc2ccc(Cl)cc2)c(C)c1NC(=O)c1ccc([N+](=O)[O-])cc1 | 36.1% (active) | 55.9% (active) | 50% (active) | -3.45%
13 | COCCSc1ccccc1C(=O)NCc1ccc2c(c1)OCO2 | 6.49% | 39.5% | 48.9% (active) | 2.27%
14 | CN(C)c1nnnn1-c1cccc(Oc2ncc(C(F)(F)F)cc2Cl)c1 | 8.18% | 38.6% | 38.3% | -5.85%
15 | CCn1c(SCC(=O)Nc2ccc(N3CCOCC3)cc2)nnc1-c1ccco1 | 3.02% | 58% (active) | 47.3% (active) | 10.2%
16 | O=C(c1ccc([N+](=O)[O-])o1)N1CCc2ccccc21 | -6.72% | 51.8% (active) | 59% (active) | -36.3%
17 | CC(=O)Nc1ccc(NC(=O)CSc2ccc(-c3ccco3)nn2)cc1 | 16.1% | 49.4% (active) | 44.7% (active) | -18.3%
